Screens as filed in PubChem BioAssay.
In the library only some 3.4% were active in any assay of this set; here they are far more common.
MITF inh – blocks human microphthalmia-associated transcription factor. AlphaScreen MITF homodimerization, bead proximity signal. AID 1259374. inhibition, % at 2.6 µM. O75030. actives 0.91% (n = 650,000); in the data active = inhibition above about 50%;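 note: 0% = vehicle wells with protein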
FBW7 activator – human FBW7 E3 ligase activation, primary screen; Q969H0; AlphaScreen FBW7–phospho-cyclin E peptide binding, activator screen; normalized activity (activation), % at 26.1 µM; actives 0.13% (n = 650,000); in the data active = normalized activity above about 1.9%;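 note: purified mutant Fbw7 with reduced substrate affinity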
GPR151 ag – human GPR151 activation. actives 1% (n = 650,000). PathHunter beta-arrestin GPR151 cells, luminescence. activation, % at 11.2 µM. Q8TDV0; in the data active = activation above about 4.9%;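 note: 0% = median of compound wells and 100% = cells with positive control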
TEAD-YAP inh – TEAD-YAP interaction inhibition; actives 1.4% (n = 640,000); HEK-TIYL cells, TEAD-Gal4/YAP UAS-luciferase luminescence; inhibition, % at 9.12 µM; in the data active = inhibition above about 32%;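 note: 0% = median of test compound wells and 100% = reference inhibitor wells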
GPR151 conf act – confirmation of human GPR151 activators; activation, % at 11.2 µM; AID 1508609; 6,700 tested, under 10 active; shares compounds with GPR151 ag; GPR151 PathHunter beta-arrestin cells, luminescence, 90 min; % of EA-reagent control over plate median;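 active = mean percent activation across replicates above the confirmation screen cutoff of 4.91%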
GPR119 ag – counter-screen for GPR151 activators: effect on human GPR119; shares compounds with GPR151 ag; GPR119 PathHunter beta-arrestin cells, luminescence, 90 min; 0 = compound-well median, 100 = enzyme-acceptor control; actives 0.3% (n = 6,700); activation, % at 11.2 µM; AID 1508611;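 active = mean percent activation in the counterscreen above 29.09%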;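 note: counterscreen on off-target GPR119 to flag nonselective hits from the GPR151 activator screen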
Target sequence (Q8TDV5 whole entry, looked up): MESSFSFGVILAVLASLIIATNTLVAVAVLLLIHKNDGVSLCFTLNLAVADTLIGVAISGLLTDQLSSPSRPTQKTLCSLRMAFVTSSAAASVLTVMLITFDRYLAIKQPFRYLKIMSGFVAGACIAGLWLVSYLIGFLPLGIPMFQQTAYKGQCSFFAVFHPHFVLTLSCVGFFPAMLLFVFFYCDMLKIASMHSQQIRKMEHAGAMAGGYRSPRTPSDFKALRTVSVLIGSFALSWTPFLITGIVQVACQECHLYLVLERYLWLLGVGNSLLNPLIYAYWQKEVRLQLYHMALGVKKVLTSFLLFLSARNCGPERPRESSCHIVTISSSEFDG
Active calls of the source: *.

COC(=O)C(Sc1cc2c(cc1O)OCO2)(C(F)(F)F)C(F)(F)F was read as MITF inh 5, FBW7 activator 0, GPR151 ag 5.3*, TEAD-YAP inh 3, GPR151 conf act 0 and GPR119 ag 1.
`CCOc1cccc(/C=C2/SC(=S)N(C)C2=O)c1O` gave MITF inh 7, FBW7 activator 0, GPR151 ag 0 and TEAD-YAP inh 0.
`Fc1ccccc1Nc1nc(N2CCOCC2)c2ccccc2n1` gave MITF inh -13, FBW7 activator 0, GPR151 ag 0 and TEAD-YAP inh 4.
O=C(COc1ccc(F)cc1)N/N=C/c1cc([N+](=O)[O-])cc([N+](=O)[O-])c1O was read as MITF inh 1, FBW7 activator 0, GPR151 ag 0 and TEAD-YAP inh 11.
Screening COc1cccc(CNC(=O)C2CCCc3sc(NC(=O)c4ccccc4)nc32)c1 (centres undefined) returned MITF inh 9, FBW7 activator 0, GPR151 ag 5.2*, TEAD-YAP inh -4, GPR151 conf act 0 and GPR119 ag 5.
Screening COC(=O)C1=C(C(=O)OC)[C@@H]2N(Cc3ccccc3)c3ccccc3[C@@]23C[C@@H](CO)N=C3N1 returned MITF inh -6, FBW7 activator 0, GPR151 ag 6.8*, GPR151 conf act 0 and GPR119 ag -1.
Screening CCc1nnc2n1N(C(C)=O)C(c1ccc(Cl)c(Cl)c1)=C(C(C)=O)S2 returned MITF inh 11, FBW7 activator 0, GPR151 ag 7.1*, TEAD-YAP inh 17, GPR151 conf act 1 and GPR119 ag 2.
`C=CCn1c(SCc2ccc(C(=O)OC)cc2)nc2sc3c(c2c1=O)CCCC3` gave MITF inh 2, FBW7 activator 0, GPR151 ag -1 and TEAD-YAP inh 3.
For COc1ccccc1C(=O)Oc1ccc(C)cc1-n1nc2ccccc2n1 the results were MITF inh 16, FBW7 activator 0, GPR151 ag -9 and TEAD-YAP inh -51.
Screening CCN(CC(=O)NC)S(=O)(=O)c1ccc(Cl)cc1 returned MITF inh 6, FBW7 activator 1, GPR151 ag 7.6*, TEAD-YAP inh 4, GPR151 conf act -2 and GPR119 ag -17.
`CCOC(=O)c1ccccc1NC(=O)C1CCN(c2ccc(-c3cccs3)nn2)CC1` gave MITF inh 8, FBW7 activator 0, GPR151 ag 0 and TEAD-YAP inh 3.
`CC(NC(=O)c1ccc(N(Cc2ccccc2)S(C)(=O)=O)cc1)c1ccccc1` (centres undefined) gave MITF inh -1, FBW7 activator 0, GPR151 ag 1 and TEAD-YAP inh 0.
Screening O=C1OC(c2ccc(Cl)cc2Cl)=N/C1=C\c1cccc(Cl)c1Cl returned MITF inh -4, FBW7 activator 0, GPR151 ag 8.0*, TEAD-YAP inh -11, GPR151 conf act 0 and GPR119 ag 8.
COc1cccc2cc(C(=O)c3ccc([N+](=O)[O-])cc3)oc12 was read as MITF inh 10, FBW7 activator 0, GPR151 ag 7.3*, TEAD-YAP inh -13, GPR151 conf act 0 and GPR119 ag -10.
For Cc1cccc(NC(=O)CSc2nc3n[nH]c(C)c3c(=N)n2-c2ccc(Br)cc2)c1 the results were MITF inh 3, FBW7 activator 0, GPR151 ag 5.8*, TEAD-YAP inh 3, GPR151 conf act 0 and GPR119 ag 5.
`COc1ccccc1N/C(N)=N/c1nc(C(F)(F)F)cc(=O)[nH]1` gave MITF inh -9, FBW7 activator 0, GPR151 ag 5.1*, TEAD-YAP inh 7, GPR151 conf act -1 and GPR119 ag -8.
Cc1ccccc1C(=O)NCc1nc(-c2ccccc2)no1 was read as MITF inh 2, FBW7 activator 0, GPR151 ag 6.9*, TEAD-YAP inh 1, GPR151 conf act -1 and GPR119 ag -12.
For O=C(Nc1cccc(F)c1)c1cc(S(=O)(=O)NCc2ccc(F)cc2)ccc1F the results were MITF inh -19, FBW7 activator 0, GPR151 ag 2 and TEAD-YAP inh 2.
For COc1cc(CN2CCN(C(=O)c3cccnc3)CC2)cc(OC)c1OC the results were MITF inh 47, FBW7 activator 0, GPR151 ag 0 and TEAD-YAP inh 1.
For Cc1ccc(-n2cc(-c3ccc(Cl)cc3)nc2SCC(=O)NCCc2ccccc2)cc1 the results were MITF inh -7, FBW7 activator 0, GPR151 ag -1 and TEAD-YAP inh 3.
COc1ccc(S(=O)(=O)NCCSC(C)(C)C)c(Cl)c1Cl was read as MITF inh 8, FBW7 activator 0, GPR151 ag 8.6*, TEAD-YAP inh -3, GPR151 conf act 2 and GPR119 ag 8.
Screening CC(C)(C)c1ccc(-c2nc(-c3ccc(Br)cc3)no2)cc1 returned MITF inh -3, FBW7 activator 0, GPR151 ag -1 and TEAD-YAP inh -10.
For Cc1oc(C)c(S(=O)(=O)NC(C)C)c1C(=O)NCc1ccco1 the results were MITF inh -2, FBW7 activator 0, GPR151 ag 7.1*, TEAD-YAP inh 2, GPR151 conf act 2 and GPR119 ag 1.
Screening COc1cccc(CN(C(=O)/C=C/c2ccc(Cl)cc2)C2CCS(=O)(=O)C2)c1 (centres undefined) returned MITF inh 9, FBW7 activator 0, GPR151 ag 6.9*, TEAD-YAP inh 4, GPR151 conf act 1 and GPR119 ag 3.
Screening O=C(NCc1ccco1)/C(=C\c1ccc(Br)cc1)NC(=O)c1ccccc1 returned MITF inh 0, FBW7 activator 0, GPR151 ag 7.0*, TEAD-YAP inh 1, GPR151 conf act 1 and GPR119 ag -2.
For Ic1ccc(C2=CSC3=NCCN23)cc1 the results were MITF inh 11, FBW7 activator 0, GPR151 ag 0 and TEAD-YAP inh 7.
`CCC1CCCCN1C(=O)CSc1nc2nc(C)c(Cc3ccccc3C)c(C)n2n1` (centres undefined) gave MITF inh 1, FBW7 activator 0, GPR151 ag 5.2*, TEAD-YAP inh 10, GPR151 conf act 0 and GPR119 ag 1.
COCC(=O)N1CCN(CC(=O)c2ccco2)CC1 was read as MITF inh 9, FBW7 activator 0, GPR151 ag 4.9*, TEAD-YAP inh 5, GPR151 conf act 0 and GPR119 ag -7.
For CC(Oc1ccc2c3c(c(=O)oc2c1)CCCC3)C(=O)O (centres undefined) the results were MITF inh -1, FBW7 activator 0, GPR151 ag 0 and TEAD-YAP inh 7.
For Cc1ccc(OCCn2ccnc2)c(C)c1 the results were MITF inh 0, FBW7 activator 0, GPR151 ag -1 and TEAD-YAP inh 6.
Screening O=C(Oc1cccc(NC(=O)c2ccco2)c1)c1ccc(F)c(S(=O)(=O)N2CCOCC2)c1 returned MITF inh -14, FBW7 activator 0, GPR151 ag 0 and TEAD-YAP inh 2.
